Reference: PubChem BioAssay (NCI)
This is part of a sample that, as a whole, favours compounds with a hit. Of some 79,000 tested, about 15% had one in any assay. A number with no mark means an inactive call. Calls of active or inactive are those of the source. Rule as the data show it: active = growth inhibition above about 70%; inactive = the rest.

What was measured:
[1] = NCI Yeast Anticancer Drug Screen. Data for the rad50 strain (AID 155);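 also: 0% = growth of vehicle-only cultures of the same strain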; conditions: S. cerevisiae rad50 strain growth inhibition; at 50.0 µM; hits give high values
Outline: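 Vehicle-treated cultures provide the reference for the growth inhibition reported for compound-exposed, repair-deficient yeast.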

[2] = NCI Yeast Anticancer Drug Screen. Data for the mec2-1 strain (AID 157); conditions: S. cerevisiae mec2-1 strain, at 50.0 µM, hits give high values
Outline: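 Test agents were screened against the mec2-1 yeast strain, with defined DNA repair or cell cycle alteration. Growth was scored as inhibition against vehicle-only controls.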

[3] = NCI Yeast Anticancer Drug Screen. Data for the sgs1 mgt1 strain (AID 161);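 also: 0% = growth of cultures given vehicle only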; conditions: S. cerevisiae sgs1 mgt1 strain, at 50.0 µM, hits give high values
Outline: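 Test agents were incubated with a DNA-repair-mutant yeast strain. Growth was then read and compared against vehicle-treated controls.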

[4] = NCI Yeast Anticancer Drug Screen. Data for the cln2 rad14 strain (AID 165);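 also: 0% = growth equal to vehicle treated cultures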; conditions: S. cerevisiae cln2 rad14 strain, at 50.0 µM, hits give high values
Outline: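 Growth of compound-exposed yeast (cln2 rad14 genotype) measured and expressed as inhibition relative to vehicle.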

[5] = NCI Yeast Anticancer Drug Screen. Data for the bub3 strain (AID 167); conditions: S. cerevisiae bub3 mutant strain, at 50.0 µM, hits give high values
Outline: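 Mutant yeast screening strain plus compound; vehicle-treated cultures serve as the 0% inhibition reference.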

[6] = NCI Yeast Anticancer Drug Screen. Data for the mlh1 rad18 strain (AID 175); conditions: S. cerevisiae mlh1 rad18 strain growth inhibition; at 50.0 µM; hits give high values
Outline: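 In this whole-cell yeast screen, a strain with altered DNA damage repair is challenged with compound, and its growth is measured against matched vehicle-treated controls.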

SMILES | growth inhibition [1] | growth inhibition [2] | growth inhibition [3] | growth inhibition [4] | growth inhibition [5] | growth inhibition [6]
COc1ccccc1-c1coc2c(ccc3oc(C(C)C)cc32)c1=O | -19.2% | 20% | 3.25% | -52% | -0.5% | 22.6%
CC(C)CC(CN(C)C)C(=O)/C=C/c1ccccc1 (stereo unspecified) | 18.2% | -2.25% | 19.4% | -6.95% | 11.8% | 22.1%
Cc1ccc(S(=O)(=O)OCC(F)(F)C(F)(F)C(F)(F)CO)cc1 | 19.1% | 3.3% | 22.2% | -15.6% | 3.85% | -15.5%
COc1cccc(C2CC(C)=Nc3c(ccc4c3C(=O)c3ccccc3C4=O)N2)c1O (stereo unspecified) | 1.2% | 17.9% | 24.6% | 7.8% | 11.8% | 14.8%
O=C(Nc1ccccc1)OCc1cnc2ccccc2c1 | 6.05% | -22.6% | 9.2% | -9.4% | 3.05% | -2.8%
CCOC(=O)c1cn(CC)c2ccc3ccsc3c2c1=O | -18.2% | -40.4% | -15.5% | 10.2% | -9.4% | -30.9%
CC(CC(=O)O)C(C)(C#N)C(=O)O (stereo unspecified) | 1.8% | 1.4% | 2.8% | -41.5% | 0.05% | -4.95%
COc1cccc(N(CCO)C2CCCCC2)c1 | 12.8% | 4.2% | 18.2% | 15.7% | 10.9% | 2%
Cc1cccc(C2(C(=O)O)CCCC2)c1 | 14.7% | -5.2% | 15.9% | 39% | 24.3% | 35.4%
O=C(CSCSCC(=O)Nc1ccc(C2=NCCN2)cc1)Nc1ccc(C2=NCCN2)cc1 | 35% | 18.4% | 36.6% | -6.1% | 17.9% | 19.9%
c1ccc(C2SCSCS2)cc1 | 12.1% | -5.45% | -15.8% | -8.4% | 1.1% | 6.95%
O=C(CN1CCC(O)(c2ccccc2)CC1)N1CCN(/C=C/c2ccccc2)CC1 | -4% | -0.45% | -3.75% | -10.6% | -0.1% | 10.8%
Cc1cc(C)c(C(=O)Oc2ccc(C)c(CC(Cl)(Cl)Cl)c2)c(C)c1 | 32.8% | 9% | 4.85% | 19.1% | -0.2% | 14.4%
C=COC(=O)C(Cc1ccccc1)NC(=O)OCc1ccccc1 (stereo unspecified) | -5.2% | 10.8% | -23.2% | 10.6% | -7.65% | 6.9%
Cc1cccc2c3c(ccc12)C(=O)OC3=O | -0.3% | -2.85% | 4.1% | -22.3% | -6.5% | 4.25%
CCN(CC)C(=O)Oc1cc(C(=O)N(CC)CC)c(OC(=O)N(CC)CC)cc1C(=O)N(CC)CC | 5.1% | 8.15% | -1.6% | -1.4% | 1% | 30.1%
O=C(c1cccc(Cl)c1)c1cccc2ccccc12 | -1.7% | 5.6% | 19.6% | -37% | 41.9% | -10.2%
O=S(=O)(c1cccc(C(F)(F)F)c1)N(CCCCN(S(=O)(=O)c1cccc(C(F)(F)F)c1)S(=O)(=O)c1cccc(C(F)(F)F)c1)S(=O)(=O)c1cccc(C(F)(F)F)c1 | -13.8% | -11.6% | -20.7% | -20.2% | -19.2% | -6.6%
CC(C)=Cc1ccccc1C1(C)C(c2ccccc2)=C1c1ccccc1 | -3.35% | 8.6% | -9.25% | 26.1% | -0.3% | -3.6%
CCCCNC(=O)CCC(NS(=O)(=O)c1ccc(C)cc1)C(=O)NCCCC (stereo unspecified) | 5.1% | 2.1% | -9% | 1.85% | -3.1% | -18.7%
CC1OC(OCc2ccc(-c3ccccc3)cc2)CC(N)C1O (stereo unspecified) | -1.9% | 28.9% | 24.6% | -6.85% | 29.6% | 2.9%

SMILES | growth inhibition [1] | growth inhibition [2] | growth inhibition [3] | growth inhibition [4] | growth inhibition [5] | growth inhibition [6]
Cc1cccc(C(C#N)c2ccc(N)cc2)c1 (stereo unspecified) | -35.2% | -61% | -4.65% | 11.7% | -46% | -18.4%
CCCNC(=O)Oc1ccccc1C(N)=O | -3.35% | -20.1% | -4.4% | -44% | 8% | -5.75%
CC(C)CCC[C@@H](C)[C@H]1CC[C@@]2(C)[C@@H]3CC[C@@H]4C(=O)CC[C@]4(C)[C@H]3CC[C@]12C | 31.3% | 1.5% | 41.5% | 26.8% | 1.6% | 42.1%
CC(C)c1ccc(C=O)cc1 | 18.3% | 31% | -21.5% | -12.2% | -9.15% | 11.4%
CC(C)OC(=O)NN(C)c1ccccc1 | 15.4% | 11.1% | 14% | -54.3% | 3.9% | 13.8%
O=C1CC2(CCCCC2)C(=O)N1c1cc([N+](=O)[O-])ccn1 | 25.4% | 14.7% | 0.8% | 17.6% | 10% | 19.8%
CCc1nnnn1-c1ccc(Br)cc1 | 8.8% | 38.5% | 13.7% | 9.8% | 40.2% | 18.5%
O=C(O)CSc1n[nH]c(-c2ccc(O)cc2)n1 | -18.3% | -7.25% | -7.5% | 18.6% | 4.95% | 37.2%
CN1C(=O)C2CSCN2C1=S (stereo unspecified) | -38% | -7.7% | -5.4% | -12.3% | -13.6% | 5.1%
C[CH2][Sn]([CH2]C)([n]1c2ccccc2c2c(C)c3cnccc3c(C)c21)[n]1c2ccccc2c2c(C)c3cnccc3c(C)c21 | 72.2% (active) | 14.7% | 25.5% | 44.5% | 25.6% | 71.3% (active)
O=C1c2ccccc2S(=O)(=O)c2cc(-c3nn[nH]n3)ccc21 | -2.6% | -29.8% | -22.8% | 0.6% | -13.7% | -48%
CCCCOC(=O)COc1ccc2c(C)c(CCN(CC)CC)c(=O)oc2c1 | -13.1% | -34.1% | 1.25% | -7.55% | -21.8% | -2.5%
NC(=O)c1ccccc1Sc1ccccc1C(N)=O | -4.6% | 2.35% | 5.4% | 2.45% | 1.65% | 0.6%
COc1cc(C(c2cc3c(cc2O)OCO3)N2CCCC2)cc(OC)c1OC (stereo unspecified) | -13.2% | 17.9% | -13.9% | 13% | -5.3% | -7.85%
OC(Cc1cccnc1)(c1ccccc1)c1ccccc1 | -0.3% | -40.4% | -16.7% | -21.5% | -13.9% | -0.4%
CC1COC(C(C)c2ccccc2)O1 (stereo unspecified) | -0.05% | -18.4% | -10.8% | -35.2% | -29.9% | 6.1%
CN(C)c1ccc(N=Cc2ccc(O)cc2)cc1 | 10.9% | 0.55% | -4.6% | 2% | 2.9% | 7%
CC(C)CCCC(C)C1CCC2(C)C3=C(CCC12C)C1(C)Cc2nonc2C(C)(C)C1CC3 (stereo unspecified) | 20.9% | 3.35% | 3.3% | 14.9% | 0.55% | 11.3%
CCCNC(=S)/N=C/c1c(O)c2ccccc2[nH]c1=O | -40% | -44.6% | -11.7% | 12.3% | 6.8% | -13.6%
Cc1ccc(-c2cc(=O)c3cccc(CC(=O)O)c3o2)cc1 | 47.4% | -38.9% | -20.5% | -3.45% | -25.8% | -1.2%
